From PubChem BioAssay (NCATS) come the findings set out here.

Records with an inconclusive call do not appear. A call without a number means that no potency is given here. The source made the active and inactive calls. Calls come from the whole dose curve; as a rule, active = well fitted cell-killing curve with a large enough effect; inconclusive = small, poorly fitted or top-dose-only effect; inactive = flat fitted curve, though single readings scatter.

The assay is described as follows: Cell Viability - LYMP2-023 (AID 975). Note: nearly all actives have a fitted effect of over 55% in size. Particulars: LYMP2-023 lymphoblastoid cell viability; series mostly up to 92.2 µM. An excerpt: NIH Chemical Genomics Center [NCGC]
NIH Molecular Libraries Screening Centers Network [MLSCN]
National Institutes of Environmental Health Sciences [NIEHS]
National Toxicology Program [NTP]
We have developed a 1536-well cell-based assay for quantitative high throughput screening (qHTS) against a number of cell lines to determine in vitro cytotoxicity of small molecules. This particular assay uses a human lymphoblastoid cell line (LYMP2-023) purchased from Coriell Institute for Medical Research.
NCGC Assay Protocol Summary:
The CellTiter-Glo luminescent cell viability assay (Promega) is a homogeneous method to measure the number of viable cells in culture. The end point readout of this assay is based on quantitation of intracellular ATP, an indicator of metabolic activity, using the luciferase reaction. Luciferase catalyzes the oxidation of beetle Luciferin to oxyluciferin and light in the presence of ATP. The luminescent signal is proportional to amount of ATP present.
Using the CellTiter-Glo luminescent cell viability assay, the amount of cellular ATP was measured in the lymphoblastoid cell line with complete culture medium following compound treatment for 24 hours. The assay was performed in opaque white Kalypsys 1536-well plates. In the screen, tetraoctylammonium bromide was used as positive control. Library compounds were measured for their ability to cause acute toxicity in the cell line, as reflected by a decrease in intracellular ATP levels, in a concentration-dependent manner. […] AC50 values were determined from concentration-response data modeled with the standard Hill equation.
qHTS protocol for CellTiter Glo lymphoblastoid cellular assay
[Step] [Parameter] [Value] [Description]
1. Reagent; 5 uL; 2500 lymphoblastoid cells/well
2. Time; 5 hr; 37 C incubation
4. Controls; 23 nL; Tetraoctylammonium bromide 6.4pM to 92 uM
5. Time; 24 hr; 37 C incubation
6. Reagent; 5 uL; CellTiter Glo reagent
7. Time; 30 min; Room Temperature
8. Detection; Luminescence; Viewlux plate reader
Keywords: cell viability, cytotoxicity, lymphoblastoid cell line, luminescence, NTPHTS, NTPHTS_NCGC, NIEHS, DSSTox, MLSMR, MLSCN, NIH Roadmap, qHTS, NCGC
Turning to `Fc1ccccc1`, the Potency entry was “inactive”.
`Cc1cc(C(=O)O)ccc1[N+](=O)[O-]`: the Potency result was “inactive”.
Take `Cc1ccc(C)o1`: the Potency entry is “inactive”.
As to `CCCCCO`, the Potency entry is “inactive”.
Then `CC(C)Nc1ccccc1`, with “inactive”.
As for `O=P(O)(OCc1ccccc1)OCc1ccccc1`, the Potency entry is “inactive”.
On to `CC(C=O)Cc1ccc(C(C)(C)C)cc1` (stereo not given), for which the Potency result is “inactive”.
On to `ON=C1CCCCC1`, for which the Potency entry is “inactive”.
The result for `CC(C)N=C=NC(C)C` reads “inactive”; that for `CNc1ccccc1`, “inactive”; that for `CC(=O)Nc1ccc(C)cc1`, “inactive”.
On to `CCOc1cc(OCC)c(C(C)=O)cc1OCC`, for which the Potency entry is “inactive”.
With `CSc1ccc(C=O)cc1`, the Potency entry was “inactive”.
Then `CCCCCCCCCCCCC1CO1` (stereo not given), with “inactive”; and `Cc1ccc2oc(=O)ccc2c1`, with “inactive”; and `O=C(O)CN(CC(=O)O)CC(=O)O`, with “inactive”.
Turning to `C=C(C)C(N)=O`, the Potency entry was “inactive”.
Then `CC(=C/C=C/C(C)=C/C=C/C=C(C)/C=C/C=C(C)/C=C/C(=O)O)/C=C/C(=O)O`, with “inactive”; and `CCCCOCCOCCSC#N`, with “inactive”.
Then `CCN(Cc1ccccc1)c1ccccc1`, with “inactive”.
The result for `CC(=O)c1cccc([N+](=O)[O-])c1` reads “inactive”; that for `Nc1cccc(O)c1`, “inactive”.
With `CCCC=O`, the Potency entry is “inactive”.
The result for `O=Cc1cccc(Br)c1` reads “inactive”.
`CCC(C)(C)OC`: the Potency entry is “inactive”.
`Cc1ccc2c(c1[N+](=O)[O-])C(=O)c1ccccc1C2=O`: the Potency result is “inactive”.
With `Nc1cc(S(=O)(=O)O)ccc1O`, the Potency entry is “inactive”.
Then `C[C@@H]1CC2(OC3C[C@@]4(C)C5=CC[C@H]6C(C)(C)C(O[C@@H]7OC[C@@H](O)[C@H](O)[C@H]7O)CC[C@@]67C[C@@]57CC[C@]4(C)C31)OC(O)C1(C)OC21` (stereo not given in full), with “inactive”; and `Cc1nc2ccc(Cl)cc2[nH]1`, with “inactive”; and `CN(C)CCCCl`, with “inactive”.
The result for `CC(=O)C1(C)CC2=C(CCCC2(C)C)CC1C` (stereo not given) reads “inactive”; that for `O=C1OC(=O)c2cc([N+](=O)[O-])ccc21`, “inactive”.
Then `CCCCCNCCCCC`, with “inactive”.
For the molecule `CCCCC(CC)CO` (stereo not given), the Potency entry was “inactive”.
The result for `C/C=C(/C)C#N` reads “inactive”.
Then `O=C1OC(=O)c2c(Cl)c(Cl)c(Cl)c(Cl)c21`, with “inactive”; and `N#CCc1ccccc1[N+](=O)[O-]`, with “inactive”; and `NC=O`, with “inactive”.
As to `O=C(Cl)c1ccccc1[N+](=O)[O-]`, the Potency entry was “inactive”.
`c1ccc2[nH]cnc2c1`: the Potency entry was “inactive”.
